# ST2 IL33 inh: inhibitors of human ST2 (IL1RL1) binding to IL-33 | Q01638 | AlphaLISA ST2-Fc/biotin-IL-33 interaction, 1 h | inhibition, % for hits at 17 µM | 78,000 tested, 2.3% active; in the data active = inhibition above about 30%
# Target sequence (Q01638 whole entry, looked up): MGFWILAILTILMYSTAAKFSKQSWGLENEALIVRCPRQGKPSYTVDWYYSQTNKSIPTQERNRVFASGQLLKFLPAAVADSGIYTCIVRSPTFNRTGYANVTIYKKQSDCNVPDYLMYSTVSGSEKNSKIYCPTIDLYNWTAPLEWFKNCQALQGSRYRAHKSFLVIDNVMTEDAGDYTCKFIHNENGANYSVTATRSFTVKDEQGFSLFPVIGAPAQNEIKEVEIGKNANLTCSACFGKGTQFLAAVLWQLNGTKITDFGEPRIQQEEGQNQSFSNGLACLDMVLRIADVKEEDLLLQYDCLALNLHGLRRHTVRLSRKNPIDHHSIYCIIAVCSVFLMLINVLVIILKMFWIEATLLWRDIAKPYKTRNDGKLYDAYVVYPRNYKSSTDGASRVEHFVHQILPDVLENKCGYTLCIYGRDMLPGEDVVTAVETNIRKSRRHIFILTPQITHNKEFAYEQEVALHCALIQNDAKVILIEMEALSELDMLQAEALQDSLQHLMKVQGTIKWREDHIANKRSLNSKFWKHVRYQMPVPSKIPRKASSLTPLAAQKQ
# Numbers without * were called inactive; i = inactive. This is one part of a sample in which hits are shown more often than they occur.
SMILES,ST2 IL33 inh
Cc1nc2scc(-c3ccccc3)c2c(=O)[nH]1,i
O=C(O)CCC(=O)N1N=C(c2cccs2)CC1c1ccc(F)cc1 (stereo not given),i
Cc1onc(-c2ccccc2)c1C(=O)N1CC(=O)N(CC(C)C)CC(OCc2ccccn2)C1 (stereo not given),i
CC(=O)Nc1ccc(-c2nc3ccc(NC(C)=O)cc3o2)cc1,i
COc1ccc(C(=O)N[C@H]2CC[C@]3(C)CCC([C@H](C)C(=O)N(C)Cc4cccnc4)[C@H](O)[C@H]3[C@@H]2C)cc1 (stereo not given in full),53%*
CCS(=O)(=O)N1CCN(c2cc(-c3cccc(F)c3)ncn2)CC1,i
O=C1CC(c2cccs2)CC2=C1C(c1cccc([N+](=O)[O-])c1)Nc1ccccc1N2 (stereo not given),i
CC(C)(C)c1ccc(C(=O)Nc2ccc3c(c2)OCO3)cc1,i
O=c1/c(=C/c2cccnc2)sc2n1CN(c1cccc(C(F)(F)F)c1)CN=2,i
O=C(Cn1nnnc1CN1CCCC1)NC1Cc2ccccc2C1,i
COc1ccc(S(=O)(=O)N2CCC(C(=O)N3CCC(Cc4ccccc4)CC3)CC2)cc1,i
CC1=C(C(=O)OCc2ccccc2)C(c2ccco2)C2=C(CC(C)(C)CC2=O)N1 (stereo not given),i
CCOc1cc(-c2c(C#N)c(N)n3c(nc4ccccc43)c2C#N)ccc1OC,37%*
COc1ccc(/C=C2\N=C(c3cccc(C)c3)OC2=O)c(OC)c1OC,48%*
CN(CC1CCCN(CCc2cccc(C(F)(F)F)c2)C1)C(=O)Cc1cccnc1 (stereo not given),i
COc1ccc(S(=O)(=O)N2CCN(c3ccccn3)CC2)cc1OC,i
CCCC(=O)Nc1ccc(Nc2nc(C)cc(Nc3ccc(OC)cc3)n2)cc1,i
CC1=C(C(=O)N2CCC3(CCCN(CC4CCC4)C3=O)C2)OCCO1 (stereo not given),i
CCOC(=O)C1(Cc2ccccc2Cl)CCN(C(=O)C#Cc2ccccc2)CC1,i
COc1ccc(OC)c(-c2c(C#N)c(N)nc(OC)c2C#N)c1,i
COc1ccc(NC(=O)c2cc3cc4cc(OC)ccc4nc3o2)c(OC)c1,i
[O-][n+]1c2ccccc2[n+]([O-])c2cc(O)ccc21,35%*
CCCc1noc2c1C(c1cc(Br)ccc1F)C(C#N)=C(N)N2 (stereo not given),i
COc1ccc(C(=O)OC(C)C(O)c2ccc(OC)cc2)cc1 (stereo not given),i
Cc1ccsc1C1Nc2ccccc2NC2=C1C(=O)CC(C)(C)C2 (stereo not given),i
SMILES,ST2 IL33 inh
Cc1ccc(NC(=O)C2CCCCC2)cc1OCc1cc(=O)n2cccc(C)c2n1,i
Cc1ccc(/C=C(\C#N)c2nc(-c3ccc(C)cc3)cs2)cc1,54%*
COc1ccccc1Cc1noc(COc2cccc(C)c2C)n1,i
COc1ccccc1C1C(C#N)=C(N)SC(N)=C1C#N,i
COc1ccc(-c2nc(CN(C)Cc3ccon3)c(C)o2)c(F)c1,i
CC(O)CCc1ccc(O)cc1 (stereo not given),i
CCOC(=O)C1C(=O)C=C(c2ccc(OC)cc2)CC1c1ccc(OC)c(OC)c1 (stereo not given),i
CCOc1cc(OCC)cc(C(=O)Nc2cccc(-c3nc4ncccc4o3)c2)c1,i
Cc1c(CCCN)c2ccccc2n1-c1ccccc1,34%*
Cc1cc(OC(C)C)nc(-c2ccccc2O)n1,i
Cn1cc(CC(=O)NCc2ccco2)c2ccccc21,i
NC1CCC(n2cc(C(=O)N3CCCC(Nc4ccc(F)cc4)C3)nn2)CC1 (stereo not given),i
Cc1ccc(-c2nc3sccn3c2Nc2ccccc2C)cc1,i
CC1=CC(C)(C)Nc2ccc(OC(=O)COc3ccc(Cl)cc3)cc21,i
O=[N+]([O-])c1ccc(-c2cn3cc(Br)ccc3n2)cc1,31%*
Cc1cc(NC(=O)c2ccc(C(=O)Nc3cc(C)on3)cc2)no1,i
O=C1c2cccc([N+](=O)[O-])c2C(=O)N1C1CCCCCCC1,36%*
Cc1cccn2c(=O)c3cc(C(=O)N4CCC(C)CC4)n(C)c3nc12,i
CC(C)c1ccc(NC(=O)c2ccc3c(c2)NC(=O)C2CCCCN32)cc1 (stereo not given),99%*
COC1=C(OC)C(=O)c2ccccc2C1=O,i
Cc1ccc(OCC(=O)N2CCN(c3ccccc3)CC2)cc1C,i
COc1ccccc1CC(=O)Nc1cnn(CC(=O)N2CCC(c3cccc(OC)c3OC)C2)c1 (stereo not given),i
CN(C(=O)CN1C(=O)c2ccccc2C1=O)C1CCCCC1,i
O=C(COc1ccccc1F)Nc1c(C(=O)Nc2ccccc2F)oc2ccccc12,i
[N-]=C=C1C(=O)N(CCc2ccccc2)C(=O)[C@H]([n+]2ccccc2)[C@H]1c1ccc(Cl)cc1,34%*
SMILES,ST2 IL33 inh
Cc1ccc(C(=O)Nc2ccc3c(c2)OCCO3)cc1[N+](=O)[O-],i
COc1ccc(S(=O)(=O)Nc2ccccc2C)cc1,i
Cc1ccc(Nc2cc(C)nc(Nc3ccc(NC(=O)Cc4ccccc4)cc3)n2)cc1,i
CC(Oc1ccccc1)C(=O)N(c1ccc(Br)cc1)C1C=CS(=O)(=O)C1 (stereo not given),i
Cc1c(Cl)cccc1NC(=O)C1CCCCC1C(=O)O (stereo not given),i
C=CCN1C(=Nc2cccnc2)SCC1(O)c1ccccc1 (stereo not given),53%*
CC(C)c1ccc(NS(=O)(=O)c2ccc3[nH]cc(C(=O)N(C)CCC#N)c(=O)c3c2)cc1,i
Cc1noc(C)c1-c1nc(CC(C)C)nn1-c1ccc2c(c1)OCO2,i
Cc1cc(-c2ccccc2)c(C#N)c(N)n1,i
O=C(Cc1ccccc1)Nc1cccc(-c2nc3ccccc3s2)c1,i
Cc1[nH]cnc1CNC1CC(=O)N(Cc2ccccc2C(F)(F)F)C1 (stereo not given),i
CC(C)(C)C1CCc2onc(C(=O)Nc3ccc(Br)cc3)c2C1 (stereo not given),i
COc1ccc(/C=C2\SC(c3ccc(C)cc3)=NC2=O)cc1OC,30%*
Cc1nn(Cc2ccccc2Cl)c(C)c1NC(=O)c1cc(-c2ccc3c(c2)OCO3)on1,i
NC1=NN(c2ccccc2)CC1,40%*
O=C(CN1C(=O)CCc2cc(S(=O)(=O)N3CCCCC3)ccc21)N1CCc2ccccc21,i
CCOc1ccc(C2C(=O)c3ccccc3C2=O)cc1,i
COc1ccc(S(=O)(=O)N=C2C=C(Nc3ccc(C)cc3)C(=O)c3ccccc32)cc1,92%*
COc1ccc(OC)c(N2C(=O)CC(N3CCN(c4ccc(F)cc4)CC3)C2=O)c1 (stereo not given),31%*
CCC(=O)N1CCc2cc(Br)cc(S(=O)(=O)NCCCN3CCCCCC3)c21,i
O=C(C(=O)N1CCc2c(nc(-c3ccccn3)[nH]c2=O)C1)c1ccccc1,i
O=C(O)CCCC[C@@H]1CCSS1,i
CCOC(=O)c1oc2ccccc2c1NC(=O)C(C)C,i
O=C(Nc1cccc(CCc2ccccn2)c1)c1cc(F)c(F)cc1Cl,i
COC(=O)c1c(C)oc2cc(Br)c(OC(C)=O)cc12,i
SMILES,ST2 IL33 inh
COc1ccc(C2C(C#N)=C(N)Oc3cc(C)oc(=O)c32)cc1OCc1ccccc1 (stereo not given),32%*
COc1ccc(-c2nnc(N)o2)cc1,i
CCOc1ccc(N2C(=O)S/C(=C\c3ccc(OC)cc3)C2=O)cc1,i
COc1cc(C2CC(c3ccccc3O)=NN2)ccc1O (stereo not given),32%*
COCc1nc(NCCN2CCNC2=O)c2cnn(C)c2n1,i
CC1CCc2cc(F)ccc2N1S(C)(=O)=O (stereo not given),i
CC(C(=O)Nc1ccccc1F)N1C(=O)c2ccccc2C1=O (stereo not given),i
Cc1nc2ccc(C(=O)N3CCCC(CO)(CCc4ccccc4)C3)cc2nc1C (stereo not given),i

# Source: PubChem
